# PubChem BioAssay AID2557 (NMMLSC, 2010)
# “And” between values parts separate entries of the source, which are not always exact repeats. Identical values can stand only once. The whole screen tested about 330,000 compounds, of which about 650 (0.2%) were called active. Only a selection was taken, and actives are over-represented in it overall. Unmarked numbers belong to inactive results. No stated cut-off is given here; in the data, active means inhibition above about 50%; inactive means the rest.
# Target: Integrin alpha-4 (Homo sapiens) (UniProt P13612)
# Sequence (P13612 whole entry, looked up): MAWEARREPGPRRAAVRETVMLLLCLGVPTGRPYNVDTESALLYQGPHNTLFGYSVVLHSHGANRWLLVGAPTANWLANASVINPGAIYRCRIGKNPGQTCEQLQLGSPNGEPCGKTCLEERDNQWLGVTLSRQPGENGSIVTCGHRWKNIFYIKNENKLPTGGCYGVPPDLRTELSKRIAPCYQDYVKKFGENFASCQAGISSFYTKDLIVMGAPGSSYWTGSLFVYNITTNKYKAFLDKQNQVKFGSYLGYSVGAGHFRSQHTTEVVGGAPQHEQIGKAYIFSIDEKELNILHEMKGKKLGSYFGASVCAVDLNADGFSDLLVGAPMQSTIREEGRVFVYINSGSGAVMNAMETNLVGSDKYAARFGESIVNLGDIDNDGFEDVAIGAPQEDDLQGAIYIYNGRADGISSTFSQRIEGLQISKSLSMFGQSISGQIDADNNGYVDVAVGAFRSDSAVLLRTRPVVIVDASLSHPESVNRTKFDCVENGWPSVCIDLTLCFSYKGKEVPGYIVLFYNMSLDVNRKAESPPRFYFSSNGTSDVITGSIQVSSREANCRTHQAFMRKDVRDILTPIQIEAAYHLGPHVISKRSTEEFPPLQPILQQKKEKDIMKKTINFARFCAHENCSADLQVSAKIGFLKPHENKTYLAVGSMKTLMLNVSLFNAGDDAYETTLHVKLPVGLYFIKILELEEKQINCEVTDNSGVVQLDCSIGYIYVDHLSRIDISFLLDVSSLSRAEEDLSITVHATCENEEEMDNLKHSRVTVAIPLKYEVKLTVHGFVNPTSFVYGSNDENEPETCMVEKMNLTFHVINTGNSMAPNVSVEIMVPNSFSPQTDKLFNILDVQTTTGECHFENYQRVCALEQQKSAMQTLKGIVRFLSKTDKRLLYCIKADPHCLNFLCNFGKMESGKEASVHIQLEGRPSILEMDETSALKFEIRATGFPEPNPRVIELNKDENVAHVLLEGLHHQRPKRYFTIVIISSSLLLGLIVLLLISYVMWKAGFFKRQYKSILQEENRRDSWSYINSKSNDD
# Assay: VLA-4 integrin binding inhibitors – MLPCN library, flow cytometry, VLA-4 expressing cells, VLA-4 allosteric modulator project, primary screen (AID 2557)
# Conditions: ligand binding flow cytometry, hits give high values, about 7 µM as worked out from the volumes in the protocol
row,SMILES,inhibition
1,C=CCn1c(O)c(/C=N/N2CCOCC2)c(=O)[nH]c1=S,7.33%
2,O=c1c2ccccc2nc(-c2ccc(Cl)cc2Cl)n1-c1ccncc1,62.6% (active)
3,COc1ccc(-n2c(-c3ccccc3)nc3ccccc3c2=O)cc1,-3.5%
4,CCOC(=O)CC1=C(C(=O)OCC)C2(C(=O)N1)C(C(=O)OC)=C(N)Oc1ccccc12 (stereo not given),-7.95%
5,Cn1c(O)c(C(=Nc2ccc(F)cc2)c2ccccc2)c(=O)n(C)c1=O,5.63%
6,C=CCN1C(=O)C2(C(C(=O)OCC)=C(N)Oc3c2c(=O)oc2ccccc32)c2ccccc21 (stereo not given),59.3% (active)
7,CCOC(=O)C1=C(C)OC(N)=C(C(=O)OC)C12C(=O)Nc1ccc(Br)cc12 (stereo not given),15.8%
8,CCc1nnc(NS(=O)(=O)c2ccc(N=Cc3c(O)n(-c4ccccc4)c(=O)[nH]c3=O)cc2)s1,-0.39%
9,Cc1nc2ccccc2c(=O)n1-c1ccc(Cl)cc1Cl,24.4%
10,CN(C)C(=O)Oc1cc(OC(=O)N(C)C)cc(C(O)CNC(C)(C)C)c1 (stereo not given),-22.5% and -5.62%
